# Bioassay records: PubChem BioAssay, National Center for Advancing Translational Sciences (NCATS)
# In the library only some 7.5% were active in any assay of this set; here they are far more common.
# FLuc counter = inhibits or activates purified firefly luciferase, miR-21 counter-screen. 360,000 tested, 6.9% active. Potency, µM (series often up to 57.5 µM), for the others: top-dose activity change, negative = inhibition, hits mostly inhibitors. AID 588342. P08659. purified FLuc, Km substrates, luminescence inhibition;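 also: plate controls were vehicle for no effect and reference inhibitor for full effect; nearly all actives have a fitted effect of over 55% in size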
# Target sequence (P08659 whole entry, looked up): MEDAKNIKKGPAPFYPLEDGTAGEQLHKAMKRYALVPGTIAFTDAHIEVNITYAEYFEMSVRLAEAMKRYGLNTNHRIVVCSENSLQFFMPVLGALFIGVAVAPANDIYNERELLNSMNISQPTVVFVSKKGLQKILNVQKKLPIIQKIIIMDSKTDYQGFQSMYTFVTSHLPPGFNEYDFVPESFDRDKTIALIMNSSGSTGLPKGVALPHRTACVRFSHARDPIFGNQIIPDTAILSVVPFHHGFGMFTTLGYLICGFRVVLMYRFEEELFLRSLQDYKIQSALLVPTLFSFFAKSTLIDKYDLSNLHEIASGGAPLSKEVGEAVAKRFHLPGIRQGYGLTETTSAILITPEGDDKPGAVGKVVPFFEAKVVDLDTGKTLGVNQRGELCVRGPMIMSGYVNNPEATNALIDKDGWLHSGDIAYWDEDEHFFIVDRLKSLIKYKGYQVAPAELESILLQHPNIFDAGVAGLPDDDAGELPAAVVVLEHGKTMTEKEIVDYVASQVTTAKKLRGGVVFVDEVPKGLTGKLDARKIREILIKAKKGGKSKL
#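 Biochemical qHTS of compounds, final roughly 60 µM downward over six points, against 10 nM purified firefly luciferase using Km concentrations of substrates (10 uM D-luciferin, 10 uM ATP) in Tris acetate pH 7.5 buffer; luminescence output.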
# ELG1 genotoxic = inducers of genotoxicity in HEK293T ELG1-luciferase cells. HEK293T ELG1-luciferase reporter, luminescence, 16 h. Potency, µM (doses to about 46 µM), without a hit: at the top dose activity change, positive = activation, hits mostly activators. 330,000 tested, 1.3% active; also: % of control where 0% means no effect; nearly all actives have a fitted effect of over 60% in size
#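 Genotoxic stress is detected as increased luminescence from luciferase-tagged ELG1 in HEK293T cells, measured with ONE-Glo after a 16 hr treatment at 37 °C.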
# NPC1 promoter act = activators of NPC1 promoter; AID 485313; Potency, µM (series often up to 9.22 µM), without a hit: at the highest dose activation, actives largely listed as activators; 320,000 tested, 2.4% active; Huh7 NPC1 promoter luciferase reporter, 24 h; also: % of control where 0% means no effect; nearly all actives have a fitted effect of over 60% in size
#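 Huh7 reporter cells (NPC1 promoter driving luciferase) are dosed with compound for 24 h at 37 °C, 5% CO2; luciferase detection reagent is then added and luminescence measured after 10 min at ambient temperature.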
# SMN2 splice enh = increases expression of the SMN2 splice variant. HEK293 SMN2-luciferase splicing reporter, luminescence, 30-36 h. Potency, µM (highest dose often 46.1 µM), for inactives: top-dose activity change, positive = activation, hits mostly activators. 210,000 tested, 2.8% active. AID 1458; also: % of control where 0% means no effect; nearly all actives have a fitted effect of over 55% in size
#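 qHTS luciferase splicing reporter: luminescence rises when SMN2 exon 7 is included in transfected HEK293 cells. Compound exposure lasted 30-36 h at 37C, with 4.5 mM final sodium butyrate as control, followed by a ONE-Glo read.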
# Luc counter = counter-screen: inhibitors of Kinase-Glo firefly luciferase; Kinase-Glo luciferase, ATP luminescence, 8 min; Potency, µM (doses to about 38.3 µM), for the others: at the top dose activity change, negative = inhibition, most hits filed as inhibitors; 200,000 tested, 0.28% active; also: % is scaled to controls: 0 for no effect and ±100 for the full control effect; nearly all actives have a fitted effect of over 60% in size
#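 Light output from Kinase-Glo luciferase with luciferin and 10 uM ATP in 50 mM imidazole pH 7.2, KCl, MgCl2, Tween 20, BSA; compound pin-delivered, 8-min ambient incubation, then luminescence read.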
# Rab9 promoter act = activators of Rab9 promoter | AID 485297 | Huh7 Rab9 promoter-luciferase reporter, luminescence, 24 h | 320,000 tested, 2.8% active | Potency, µM (top dose mostly 9.22 µM), inactives show at the highest dose activation, negative = inhibition, usual class: activators; also: % of control where 0% means no effect; nearly all actives have a fitted effect of over 60% in size
#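 Cell-based reporter: Huh7 stable for Rab9 promoter-driven luciferase, plated in reduced-serum medium with 10% FBS at 1500 cells/well, compound-treated 24 h at 37 °C, luminescence read after 10 min reagent.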
# * hit, by the source's call; ? = inconclusive; . = no result given; [ ] = dose if it differs, or a comment. Calls follow the shape of the dose curve; as a rule, active = well fitted curve in the direction sought with a large enough effect; inconclusive = small, poorly fitted or top-dose-only effect, or another doubt; inactive = no such curve, though single readings can be large; an effect the other way counts as inactive or inconclusive. Potency is read from the fitted curve at half-maximal effect.
SMILES,FLuc counter,ELG1 genotoxic,NPC1 promoter act,SMN2 splice enh,Luc counter,Rab9 promoter act
O=C(O/N=C(\c1ccccc1)c1ccccn1)c1cccc2ccccc12,?,1%,-5%,25%,-3%,-1%
CC1=NN2C(=N)/C(=C\c3cc(C)n(-c4ccccc4)c3C)C(=O)N=C2S1,4.8µM*,7%,11%,-34%,10%,5%
Cc1c(C(=O)Nc2nc(-c3ccccn3)cs2)oc2ccccc12,9.5µM*,-1%,16%,.,.,7%
CCOc1ccc(NS(=O)(=O)c2ccc(NC(=O)N3CCCC3)cc2)cc1,-10%,.,.,.,.,.
COc1ccc(-c2cc(C(=O)Nc3ccc(S(=O)(=O)Nc4onc(C)c4C)cc3)c3ccccc3n2)cc1,9.5µM*,2%,2%,.,.,-3%
COc1ccc2nc(SCC(=O)N3CCNC3=O)[nH]c2c1,21µM*,?,2.5µM*,?,-12%,2µM*
CNC1=CN=C(c2ccccc2)c2cc(Cl)ccc2N1,.,.,.,.,0%[39.9 µM],.
CCCN1Cc2cccc(C(=O)Nc3cc(C)cc(C)c3)c2C1=O,-8%,.,.,2%,.,.
CCC(=O)Nc1cccc(C2=NOC3(C2)C[C@@H](C(N)=O)N(C(=O)COc2ccc(Cl)cc2)C3)c1 (some centres not stated),-4%,3%,-5%,.,.,-4%
O=C(O)CCC/C=C\C/C=C\C=C\[C@@H](O)C/C=C\CCCCCO,.,.,.,-5%,1%,.
Cc1ccc(N2C(=O)CSC23C(=O)N(CC(=O)NCc2ccccc2)c2ccccc23)cc1C (configuration not stated),-9%,.,.,.,.,.
COC(=O)c1ccccc1NC(=O)CCS(=O)(=O)c1nc(-c2ccc3c(c2)OCO3)cc(C(F)(F)F)n1,-6%,.,.,1%,.,.
COc1ccc(NC(=O)Cn2c(=O)n(CC3CCCO3)c(=O)c3ccccc32)cc1 (configuration not stated),4%,.,.,1%,.,.
CC1(C)CC(=O)C2=C(C1)O[C@@]1(c3ccsc3)Cc3cc(C#N)ccc3C2O1,?,.,3%[1.84 µM],.,.,-3%[1.84 µM]
COc1cccc(/C=C2/C(=O)NN(c3ccc(C)c(C)c3)C2=O)c1,?,13%,3%,.,.,-1%
O=c1oc2ccccc2c(O)c1/C=N/c1ccccn1,11µM*,-3%,-5%,-6%,?,2%
Brc1ccc(-c2noc(-c3ccccn3)n2)o1,2.7µM*,?,0.56µM*,.,.,0.45µM*
Cc1ccc(N=Cc2c(O)c3ccccc3n(C)c2=O)cc1,0.43µM*,3%,-2%,.,.,12%
O=C1OC(c2ccc(Cl)cc2)=C/C1=C/c1cccnc1,-14%,-3%,0%,.,.,8%
COc1ccc2cc(C(N)=O)/c(=N\NC(=O)c3ccccc3)oc2c1,11µM*,?,0.89µM*,.,.,0.71µM*
CC(=O)N[C@@H](C=O)[C@@H](O)[C@H](O)[C@H](O)CO,.,.,.,.,3%[39.9 µM],.
CN(C)c1ncc2nc(-c3ccc(F)cc3)c(=O)n(C3CC3)c2n1,.,.,.,-2%,-8%,.
O=C(Nc1ccccc1O)c1csc2c1CCCC2,9.5µM*,?,?,16µM*,-2%,?
CC(C)(C)c1nnc(N/N=C/c2ccccc2O)n(N)c1=O,?,-2%,-7%,-71%,-2%,-16%
COc1cccc(NC(=O)c2ccc3snnc3c2)c1,19µM*,16%,?,?,-12%,?
SMILES,FLuc counter,ELG1 genotoxic,NPC1 promoter act,SMN2 splice enh,Luc counter,Rab9 promoter act
CSc1ccc(C2c3c(oc4ccc(F)cc4c3=O)C(=O)N2c2ccc(C)cn2)cc1 (configuration not stated),2%,.,.,-1%,.,.
Cc1csc(NC(=O)c2cncc(Br)c2)n1,9.5µM*,?,2.8µM*,13µM*,-2%,1.1µM*
Cc1ccc(/C=C/C(=O)Nc2cccc(S(=O)(=O)N3CCOCC3)c2)o1,?,-1%,6%,-15%,1%,-1%
O=C(Nc1ccccc1[N+](=O)[O-])c1csnn1,-11%,.,.,.,.,.
O=C(N/N=C1/CC2CCC1C2)c1cc2ccccc2cc1O (configuration not stated),15µM*,-3%,16%,.,.,4%
COc1ccc(-c2nsc(SCC(=O)NCC3CCCO3)n2)cc1 (configuration not stated),15µM*,9%,11%,-24%,0%,?
CCCn1c(=O)c(C(=O)Nc2ncccc2O)c(O)c2ccccc21,-3%,-11%,7%,.,.,1%
Cc1ccc(-n2c(C)cc(/C=N/NC(=O)CC3(C)OCCO3)c2C)c(C)c1,?,-1%,1%,-48%,-3%,1%
O=C(Nc1ccc(F)c(Cl)c1)c1ccccc1,11µM*,12µM*,3.2µM*,.,.,1.8µM*
CCOC(=O)CC(C(=O)OCC)C1CCCCC1=O (configuration not stated),.,.,.,19%,2%,.
O=S(=O)(c1ccc2ccccc2c1)n1nc(-c2ccco2)nc1NCc1cccc(Cl)c1,-8%,.,.,.,.,.
Nc1nc(NCc2ccco2)nc(Nc2ccc(F)cc2)c1[N+](=O)[O-],0%,2%,-3%,.,.,0%
Cc1cn([C@H]2C[C@H](O)[C@@H](COC(N)=O)O2)c(=O)[nH]c1=O,.,.,.,-15%[9.22 µM],-3%[7.66 µM],.
COc1ccc(N=C2C(=Nc3ccc(OC)cc3)N(c3ccccc3)C(=S)N2C(=O)c2ccc(Cl)cc2)cc1,?,?,2%,25µM*,-4%,17%
COc1cc(OC)c(Nc2cc(C)nc3ncnn23)cc1Cl,-1%,.,.,18%,.,.
Cc1[nH]c2ccccc2c1/C=N/NC(=O)c1cc(-c2cccs2)[nH]n1,15µM*,-5%,-4%,9%,2%,-1%
O=C(NCc1ccc(-c2nc3ccccc3s2)cc1)c1ccc(Br)o1,11µM*,?,14%,-21%[1.84 µM],-3%,24%
COc1ccccc1CC(=O)Nc1ccc2c(c1)OC1(CCCC1)O2,.,-1%,.,.,.,.
COc1ccc(C(=O)OCC(=O)c2ccc(C3CCCCC3)cc2)cc1,-13%,6.5µM*,-11%,-85%,2%,-24%
COc1cc(OC)cc(C(=O)Nc2cccc(-c3cn4cccnc4n3)c2)c1,-17%,.,.,.,.,.
CCOc1ccc(N(C(=O)c2ccccc2F)S(=O)(=O)c2ccc3c(c2)n(C)c(=O)n3C)cc1,1%,.,.,0%,.,.
COc1ccc(F)cc1S(=O)(=O)Nc1cccc(-c2ccc(N3CCCCCC3)nn2)c1,9.5µM*,.,.,.,.,.
Cc1c(NC(=O)C(C)OC(=O)/C=C/c2ccccc2)c(=O)n(-c2ccccc2)n1C (configuration not stated),5%,-3%,-7%,-13%,3%,3%
Cc1ccc2oc3c(c(=O)c2c1)C1(C(=O)N(C)c2ccccc21)N(CCCO)C3=O (configuration not stated),-1%,.,.,5%,.,.
Cc1ccc(-c2nnc(N)s2)cc1,13µM*,?,25%,?,-6%,23%
Cc1ccc(NC(=O)ON=C2CCCC2)cc1,8.5µM*,21µM*,?,?,0%,3.5µM*
